Measurements reported in PubChem BioAssay AID2702 (National Center for Advancing Translational Sciences (NCATS), 2010).
Active and inactive are the calls of the source.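 The calls were made as follows: active = compounds blocking 15-hLO-2 with IC50 at or below the top tested dose, none here; inactive = the rest.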

biological target: Polyunsaturated fatty acid lipoxygenase ALOX15B (Homo sapiens) (UniProt O15296); experiment: Cuvette-Based Assay fo Inhibitors of 15-hLO-2 (15-human lipoxygenase 2); conditions: purified 15hLO-2, arachidonic acid, UV 234 nm cuvette
Sequence (O15296 whole entry, looked up): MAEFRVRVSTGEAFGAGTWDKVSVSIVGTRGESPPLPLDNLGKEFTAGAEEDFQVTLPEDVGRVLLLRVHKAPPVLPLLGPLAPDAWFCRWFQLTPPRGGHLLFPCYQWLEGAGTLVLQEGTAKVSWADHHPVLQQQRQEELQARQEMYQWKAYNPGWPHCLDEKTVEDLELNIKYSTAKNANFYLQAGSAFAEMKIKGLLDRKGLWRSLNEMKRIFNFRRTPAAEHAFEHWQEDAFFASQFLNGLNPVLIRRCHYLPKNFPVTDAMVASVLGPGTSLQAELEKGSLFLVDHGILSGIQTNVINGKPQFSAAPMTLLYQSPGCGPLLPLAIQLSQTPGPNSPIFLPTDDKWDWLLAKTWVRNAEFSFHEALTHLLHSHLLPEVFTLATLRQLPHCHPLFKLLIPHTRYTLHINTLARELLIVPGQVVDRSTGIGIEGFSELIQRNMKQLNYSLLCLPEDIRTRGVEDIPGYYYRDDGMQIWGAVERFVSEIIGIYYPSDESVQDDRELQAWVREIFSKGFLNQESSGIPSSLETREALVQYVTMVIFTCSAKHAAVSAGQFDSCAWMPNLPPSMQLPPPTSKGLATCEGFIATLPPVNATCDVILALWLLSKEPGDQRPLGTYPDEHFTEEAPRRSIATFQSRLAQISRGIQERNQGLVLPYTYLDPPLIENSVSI
Description: Human lipoxygenase 15hLO-2 is a member of the closely related lipoxygenase family of enzymes which catalyze the site-specific oxidation of arachidonic acid to various hormone precursor molecules and as such is a candidate for drug development in a variety of disease areas, such as cancer and inflammation. Inhibition of 15hLO-2 activity was screened by utilizing arachidonic acid as a substrate. The extent of hydroperoxide product formation was measured by a secondary chromogenic reaction in which xylenol orange (XO, Sigma-Aldrich, cat. number 39,818-7) reacts with the ferric ions produced from the reaction between the hydroperoxide and ferrous ions. The Fe(III)-XO complex is characterized with red-shifted absorbance at 560 nm. A purified preparation of human 15hLO-2 was supplied by Professor Ted Holman, University of California, Santa Cruz. This assay is includes some confirmation and follow-up compounds for related primary screening assay AID 881. Assay Provider: Holman, T.R., University of California, Santa Cruz Screening Center PI: Austin, Christopher P. Screening Center: NIH Chemical Genomics Center
For control experiments, 2 mL of substrate buffer (7 uM arachidonic acid / 25 mM HEPES / 0.01% (v/v) Triton X-100, pH 7.5) was aliquoted in a cuvette with a magnetic stir bar. After equilibrium was ensured, an aliquot of inhibitor solvent was added (DMSO or MeOH), and equilibrium was once again assured. The reaction was started by adding enzyme to the cuvette and the reaction was followed until completed. The inhibition experiments were performed as above, except the actual inhibitory compound was added instead of vehicle. To achieve an IC50, typically 5 concentrations of the inhibitor were studied. If the inhibitor concentration was constant, then five different reaction volumes were used. Step \ Parameter \ Value \ Description 1; UV-Vis; 234 nm; Equilibration 2; Reagent; 2 mL; Substrate buffer 3; UV-Vis; 234 nm; Equilibration 4; Reagent; varies; Compound 5; UV-Vis; 234 nm; Equilibration 6; Reagent; 50-200 nM; Enzyme 15hLO-2 7; UV-Vis; 234 nm; Enzymatic reaction Step \ Notes 1. Blank cuvette to air. 2. 7 uM AA, 25 mM HEPES, 0.01% Triton X-100, pH 7.5. 3. No change in absorbance ensured. 4. Compound vehicle or compound in various concentrations depending on potency. 5. No change in absorbance ensured. 6. Enzyme concentration to achieve reaction rate between 0.02 and 0.04 AU/s. 7. Enzymatic reaction visualized until completion.

outcome, inactive:
O=C1c2ccccc2NC(c2ccc(-c3cccc(Cl)c3)o2)N1O (configuration not stated), O=C(OCC#CCSc1nnc(-c2cccc3ccccc23)o1)c1cccs1, CC(=O)N1CCN(c2ccc(NCc3ccc4c(c3)OCO4)cc2)CC1, COc1cccc(CNc2ccc(N3CCCCC3)cc2)c1OC, O=C(OCC#CCSc1nnc(-c2cccc3ccccc23)o1)c1cc2ccccc2o1, CC(C)Nc1oc(-c2cccc3ccccc23)nc1C#N, O=C(OCC#CCSc1nnc(-c2cccc3ccccc23)o1)c1ccc(F)cc1
